In patent US20060069055, “Delivery of polynucleotides” (published 2006) one finds IC50 data, which are given here for one sequence.

For this assay, the target named is NF-kB p65/p50 heterodimer (Homo sapiens, UniProt Q04206;P19838 Q04206:1-551,P19838:1-433). The assay is described as follows: EMSA; competition against labelled probe 113/114. The following applies: protein: extract; tags: nuclear extract of LPS-stimulated THP-1 cells; dsDNA, one strand shown; PS at the 4 most 3' linkages of both strands. From the text:
The EMSA assay was employed to characterize oligonucleotide decoys for the NF-κB transcription factor. […] Using the above modified oligonucleotides to compete for binding for the above-mentioned NF-κB family members, it was possible to compare the binding affinity of these oligonucleotides against the high affinity radiolabeled probe and each other. This assay has also enabled the design of a decoy which selectively binds particular members of the NF-κB family. By using increasing concentrations of various oligonucleotides, it was observed that, by deleting or changing targeted residues in the binding site, it was possible to specifically decrease the binding of the decoy molecule to p50/p50 homodimers, while retaining the affinity for p65/p50 and cRel/p50 heterodimers.
The NF-κB gel shift assays (EMSA) were performed as follows. A double-stranded oligonucleotide containing a consensus NF-κB binding site (5′ […].GGC 3′) (SEQ ID NO: 26) was end-labeled with γ³²P-ATP using T4 Polynucleotide Kinase (Promega). […] The dried gels were imaged and quantitated using a Typhoon 8600 Phosphorlmager (Amersham) and ImageQuant software. […]

Sequence of NF-kB p65/p50 heterodimer (Q04206 whole entry, chain 1 of 2): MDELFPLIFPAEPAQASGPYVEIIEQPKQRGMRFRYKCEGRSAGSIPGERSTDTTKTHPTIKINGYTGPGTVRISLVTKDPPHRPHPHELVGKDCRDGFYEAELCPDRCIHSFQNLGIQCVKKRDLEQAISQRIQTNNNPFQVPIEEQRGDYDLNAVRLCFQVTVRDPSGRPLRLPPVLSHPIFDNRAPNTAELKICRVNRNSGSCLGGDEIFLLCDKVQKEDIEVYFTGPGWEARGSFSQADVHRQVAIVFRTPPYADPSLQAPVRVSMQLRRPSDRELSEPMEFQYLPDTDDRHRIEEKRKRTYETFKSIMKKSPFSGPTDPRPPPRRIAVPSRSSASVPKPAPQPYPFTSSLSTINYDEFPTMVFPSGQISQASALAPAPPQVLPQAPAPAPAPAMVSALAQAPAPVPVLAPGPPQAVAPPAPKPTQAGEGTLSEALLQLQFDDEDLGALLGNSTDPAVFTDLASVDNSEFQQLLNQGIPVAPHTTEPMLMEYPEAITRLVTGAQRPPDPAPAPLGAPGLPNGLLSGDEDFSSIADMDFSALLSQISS
Sequence of NF-kB p65/p50 heterodimer (P19838 1-433, chain 2 of 2): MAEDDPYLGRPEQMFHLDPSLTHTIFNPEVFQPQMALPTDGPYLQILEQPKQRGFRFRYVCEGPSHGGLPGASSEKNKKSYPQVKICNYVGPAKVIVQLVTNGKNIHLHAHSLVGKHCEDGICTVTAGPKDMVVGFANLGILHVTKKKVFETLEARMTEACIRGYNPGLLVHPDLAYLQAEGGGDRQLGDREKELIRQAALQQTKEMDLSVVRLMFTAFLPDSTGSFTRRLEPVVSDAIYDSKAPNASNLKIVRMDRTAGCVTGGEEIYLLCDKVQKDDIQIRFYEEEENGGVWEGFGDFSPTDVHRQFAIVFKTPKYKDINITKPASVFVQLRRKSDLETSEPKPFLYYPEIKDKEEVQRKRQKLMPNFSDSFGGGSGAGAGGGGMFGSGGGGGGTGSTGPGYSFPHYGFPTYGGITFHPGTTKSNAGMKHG

Regarding AGTTGAGGACTTTCCAGGC, the IC50 is 85 fold molar excess.
